Reference: the supplement of paper PMC10849652
Of roughly 7,900 targets only a part is listed; those with a hit were picked by preference. About 0.6% of all pairs of compound and target were hits.

How the values were obtained:
Assay in all cases: log2 fold change, soluble protein after heating vs DMSO (PISA); higher = thermal stabilisation; K562 cells, 10 uM, 30 min; active = over 0.2 and 3.5 SD of the protein, either way, in both replicates (recomputed)
[1] = compound: COC1=CC=C(C=C1)CN2C=CC3=C2C=C(C=C3)C(=O)NO
Summary of the method: (§1)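 Aliquots of K562 cells (2×10^6 cells/mL) treated with 10 μM compound for 30 min were heated for 3 min over 48°C-58°C. After pooling and extraction in PBS with 0.5% NP-40 at 4°C, soluble protein from a 21,000xg, 90 min spin was quantified by TMTpro 16plex LC-MS/MS with channel sums equalised. Thermal stability is expressed against control samples, from duplicates, as a log2 fold change.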

[2] = compound: CON(C)C(=O)N1N=C(c2cc(F)ccc2F)S[C@@]1(CCCN)c1ccccc1 [filanesib]
Summary of the method: as §1

[3] = compound: CO[C@H]1C[C@@H]2CC[C@@H](C)[C@@](O)(O2)C(=O)C(=O)N2CCCC[C@H]2C(=O)O[C@H]([C@H](C)C[C@@H]2CC[C@H](n3cnnn3)[C@H](OC)C2)CC(=O)[C@H](C)/C=C(\C)[C@@H](O)[C@@H](OC)C(=O)[C@H](C)C[C@H](C)/C=C/C=C/C=C/1C [zotarolimus]
Summary of the method: as §1

[4] = compound: COc1cc(C(=O)O)ccc1NC(=O)[C@@H]1N[C@@H](CC(C)(C)C)[C@](C#N)(c2ccc(Cl)cc2F)[C@H]1c1cccc(Cl)c1F [idasanutlin]
Summary of the method: as §1

[5] = compound: COc1cc(Nc2ncc3c(n2)-c2ccc(Cl)cc2C(c2c(F)cccc2OC)=NC3)ccc1C(=O)O [alisertib]
Summary of the method: as §1

[6] = compound: COc1cc2nc(-c3cc(F)ccc3O)nc(N[C@@H]3CNC[C@H]3C(C)(C)O)c2cc1OC
Summary of the method: as §1

[7] = compound: COc1cc2ncnc(Nc3ccc(F)c(Cl)c3)c2cc1OCCCN1CCOCC1 [gefitinib]
Summary of the method: as §1

[8] = compound: COc1cccc2cc(-c3nc([C@H]4CC[C@H](C(=O)O)CC4)n4ncnc(N)c34)[nH]c12
Summary of the method: as §1

[9] = compound: CS(=O)(=O)CCNCc1ccc(-c2ccc3ncnc(Nc4ccc(OCc5cccc(F)c5)c(Cl)c4)c3c2)o1 [lapatinib]
Summary of the method: as §1

[10] = compound: CS(=O)(=O)N1CCN(Cc2cc3nc(-c4cccc5[nH]ncc45)nc(N4CCOCC4)c3s2)CC1 [pictilisib]
Summary of the method: as §1

[11] = compound: CS(=O)(=O)c1ccc(-c2cnc(N)c(C(=O)Nc3ccccc3)n2)cc1
Summary of the method: as §1

[12] = compound: C[C@@H](Oc1cc(-c2cnn(C3CCNCC3)c2)cnc1N)c1c(Cl)ccc(F)c1Cl [crizotinib]
Summary of the method: as §1

[13] = compound: C[C@@H]1COCCN1C2=NC(=NC(=C2)C3(CC3)S(=O)(=O)C)C4=C5C=CNC5=CC=C4
Summary of the method: as §1

[14] = compound: C[C@H](C1=CC=C(C=C1)C(=O)NC2=C3C=CNC3=NC=C2)N
Summary of the method: as §1

[15] = compound: C[C@H](Nc1ncnc2nc[nH]c12)c1cc2cccc(Cl)c2c(=O)n1-c1ccccc1 [duvelisib]
Summary of the method: as §1

[16] = compound: Cc1cc(Nc2cc(CN3CCOCC3)c3nc(C)c(Cc4ccc(Cl)cc4F)n3n2)n[nH]1 [gandotinib]
Summary of the method: as §1

[17] = compound: Cc1cc(Nc2cc(N3CCN(C)CC3)nc(Sc3ccc(NC(=O)C4CC4)cc3)n2)n[nH]1 [tozasertib]
Summary of the method: as §1

[18] = compound: Cc1cc(SCc2sc(-c3ccc(C(F)(F)F)cc3)nc2C)ccc1OCC(=O)O
Summary of the method: as §1

[19] = compound: Cc1ccc(-n2nc(C(C)(C)C)cc2NC(=O)Nc2ccc(OCCN3CCOCC3)c3ccccc23)cc1 [doramapimod]
Summary of the method: as §1

[20] = compound: Cc1ccc(C(=O)N(CCCN)[C@@H](c2nc3cc(Cl)ccc3c(=O)n2Cc2ccccc2)C(C)C)cc1 [ispinesib]
Summary of the method: as §1

Measured: log2 fold change

ERLIN2 (UniProt O94905)
UniProt O94905, sequence (O94905 whole entry, looked up): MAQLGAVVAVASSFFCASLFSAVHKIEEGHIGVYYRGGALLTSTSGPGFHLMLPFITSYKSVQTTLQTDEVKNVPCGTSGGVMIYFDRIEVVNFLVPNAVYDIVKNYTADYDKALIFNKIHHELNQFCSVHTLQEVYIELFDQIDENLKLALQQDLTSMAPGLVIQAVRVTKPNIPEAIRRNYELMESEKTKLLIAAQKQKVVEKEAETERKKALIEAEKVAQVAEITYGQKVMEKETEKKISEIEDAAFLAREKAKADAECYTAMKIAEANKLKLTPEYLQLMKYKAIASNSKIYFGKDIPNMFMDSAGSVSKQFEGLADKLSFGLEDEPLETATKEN
inactive: [1] -0.006 | [2] 0.039 | [3] 0.034 | [4] 0.09 | [5] -0.085 | [6] -0.143 | [7] -0.058 | [8] -0.076 | [9] -0.019 | [10] -0.09 | [11] -0.017 | [12] -0.034 | [13] -0.167 | [14] 0.068 | [15] -0.032 | [16] -0.044 | [17] 0.009 | [18] 0.155 | [19] 0.057
active: [20] -0.251

EIF4E isoform 2 (UniProt P06730)
UniProt P06730, sequence (P06730 whole entry, looked up): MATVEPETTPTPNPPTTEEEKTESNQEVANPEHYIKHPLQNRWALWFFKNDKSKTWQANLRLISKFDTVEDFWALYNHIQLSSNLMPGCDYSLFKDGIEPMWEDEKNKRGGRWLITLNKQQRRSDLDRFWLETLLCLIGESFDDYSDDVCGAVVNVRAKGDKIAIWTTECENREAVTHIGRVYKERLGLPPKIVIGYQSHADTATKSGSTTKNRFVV
inactive: [1] -0.002 | [2] -0.038 | [4] -0.085 | [5] -0.083 | [6] 0.039 | [7] 0.112 | [9] 0.039 | [11] 0.198 | [12] 0.165 | [14] -0.099 | [15] 0.143 | [16] -0.006 | [17] 0.003 | [18] -0.02 | [19] -0.045 | [20] 0.159
active: [3] 0.346 | [8] 0.354 | [10] 0.373 | [13] 0.4

DYNC1LI2 (UniProt O43237)
UniProt O43237, sequence (O43237 whole entry, looked up): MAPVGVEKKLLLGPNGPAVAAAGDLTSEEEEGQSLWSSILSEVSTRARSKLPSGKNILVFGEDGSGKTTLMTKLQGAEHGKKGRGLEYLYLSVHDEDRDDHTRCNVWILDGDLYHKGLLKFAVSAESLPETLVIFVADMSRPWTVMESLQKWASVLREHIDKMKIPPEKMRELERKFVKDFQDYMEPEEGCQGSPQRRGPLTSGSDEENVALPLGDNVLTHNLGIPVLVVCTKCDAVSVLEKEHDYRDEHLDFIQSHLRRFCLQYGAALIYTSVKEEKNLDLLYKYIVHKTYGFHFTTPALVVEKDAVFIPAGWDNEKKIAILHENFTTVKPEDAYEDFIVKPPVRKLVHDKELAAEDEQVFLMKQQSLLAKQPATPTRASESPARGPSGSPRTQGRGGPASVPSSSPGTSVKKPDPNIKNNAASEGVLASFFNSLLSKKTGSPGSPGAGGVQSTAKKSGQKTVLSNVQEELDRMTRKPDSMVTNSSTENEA
inactive: [1] -0.19 | [2] 0.384 | [3] 0.005 | [4] 0.092 | [5] -0.053 | [6] 0.101 | [7] -0.099 | [8] -0.119 | [9] 0.116 | [10] -0.223 | [11] 0.025 | [12] 0.079 | [13] -0.283 | [14] 0.393 | [15] -0.049 | [16] 0.235 | [17] 0.018 | [18] 0.054 | [19] -0.121 | [20] -0.026

DLD (UniProt P09622)
inactive: [1] -0.003 | [2] -0.106 | [3] -0.032 | [4] 0.004 | [5] -0.024 | [6] -0.056 | [7] -0.096 | [8] 0.036 | [9] -0.015 | [10] 0.067 | [11] -0.068 | [12] -0.023 | [13] 0.019 | [14] -0.042 | [15] 0.016 | [16] -0.02 | [17] -0.009 | [18] 0.014 | [19] -0.016 | [20] -0.083

DAG1 (UniProt Q14118)
UniProt Q14118, sequence (Q14118 whole entry, looked up): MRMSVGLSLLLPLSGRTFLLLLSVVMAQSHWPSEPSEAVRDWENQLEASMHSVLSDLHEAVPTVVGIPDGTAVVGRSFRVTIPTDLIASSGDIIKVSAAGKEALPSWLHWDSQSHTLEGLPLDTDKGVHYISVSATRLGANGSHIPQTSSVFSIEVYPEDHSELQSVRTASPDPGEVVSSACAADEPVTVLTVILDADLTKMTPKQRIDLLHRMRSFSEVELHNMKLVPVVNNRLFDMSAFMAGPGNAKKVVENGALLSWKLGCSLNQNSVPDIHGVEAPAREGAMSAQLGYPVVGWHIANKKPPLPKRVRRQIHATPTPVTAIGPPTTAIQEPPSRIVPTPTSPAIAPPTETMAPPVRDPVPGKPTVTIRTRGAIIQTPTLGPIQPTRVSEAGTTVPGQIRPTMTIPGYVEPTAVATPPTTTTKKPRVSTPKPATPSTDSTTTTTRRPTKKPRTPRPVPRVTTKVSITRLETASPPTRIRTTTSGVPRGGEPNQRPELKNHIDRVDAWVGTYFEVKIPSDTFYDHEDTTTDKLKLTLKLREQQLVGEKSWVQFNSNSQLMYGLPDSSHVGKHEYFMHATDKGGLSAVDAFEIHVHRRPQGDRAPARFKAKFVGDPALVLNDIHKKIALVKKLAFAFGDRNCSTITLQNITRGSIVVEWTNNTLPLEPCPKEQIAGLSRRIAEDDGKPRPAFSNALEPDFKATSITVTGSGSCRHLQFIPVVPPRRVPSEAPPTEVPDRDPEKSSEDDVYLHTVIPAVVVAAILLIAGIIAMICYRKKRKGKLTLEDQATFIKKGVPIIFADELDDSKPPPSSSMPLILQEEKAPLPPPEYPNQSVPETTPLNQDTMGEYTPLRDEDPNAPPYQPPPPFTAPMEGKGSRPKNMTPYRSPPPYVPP
inactive: [1] 0.005 | [2] 0.054 | [3] -0.045 | [4] -0.047 | [5] -0.075 | [6] 0.105 | [7] 0.032 | [8] 0.082 | [9] -0.015 | [10] 0.115 | [11] 0.037 | [12] 0.119 | [13] 0.132 | [14] 0.032 | [15] 0.116 | [16] -0.006 | [17] -0.084 | [18] -0.032 | [19] -0.001 | [20] -0.001

DFFB (UniProt O76075)
inactive: [1] -0.016 | [2] -0.141 | [3] -0.093 | [4] -0.03 | [5] -0.004 | [6] 0.06 | [7] -0.054 | [8] 0.041 | [9] -0.015 | [10] -0.074 | [11] 0.018 | [12] 0.072 | [13] 0.012 | [14] 0.106 | [15] 0.037 | [16] -0.017 | [17] -0.123 | [18] -0.012 | [19] -0.021 | [20] -0.006

DPYSL2 (UniProt Q16555)
active: [10] 0.262
inactive: [1] -0.082 | [2] 0.006 | [3] -0.06 | [4] 0.029 | [5] 0.093 | [6] 0.055 | [7] -0.041 | [8] 0.038 | [9] 0.029 | [11] 0.034 | [12] 0.025 | [13] -0.09 | [14] 0.023 | [15] 0.33 | [16] -0.015 | [17] -0.012 | [18] 0.082 | [19] 0.069

ERLIN1 (UniProt O75477)
UniProt O75477, sequence (O75477 whole entry, looked up): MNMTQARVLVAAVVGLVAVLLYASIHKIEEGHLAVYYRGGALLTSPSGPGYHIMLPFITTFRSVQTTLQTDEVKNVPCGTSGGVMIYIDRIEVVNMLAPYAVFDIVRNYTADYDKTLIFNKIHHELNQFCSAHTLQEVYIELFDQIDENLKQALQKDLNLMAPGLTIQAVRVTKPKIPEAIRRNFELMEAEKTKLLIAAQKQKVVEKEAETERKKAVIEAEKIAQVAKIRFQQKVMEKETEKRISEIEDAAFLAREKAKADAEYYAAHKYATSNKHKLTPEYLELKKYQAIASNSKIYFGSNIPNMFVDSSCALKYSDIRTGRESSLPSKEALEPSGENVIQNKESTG
inactive: [1] -0.013 | [2] 0.031 | [3] 0.037 | [4] 0.128 | [5] -0.092 | [6] -0.075 | [7] -0.051 | [8] -0.14 | [9] 0.006 | [10] -0.107 | [11] 0.012 | [12] -0.039 | [13] -0.038 | [14] 0.099 | [15] -0.021 | [16] -0.04 | [17] 0.025 | [18] 0.148 | [19] 0.057
active: [20] -0.27

DPH5 isoform 5 (UniProt Q9H2P9)
UniProt Q9H2P9, sequence (Q9H2P9 whole entry, looked up): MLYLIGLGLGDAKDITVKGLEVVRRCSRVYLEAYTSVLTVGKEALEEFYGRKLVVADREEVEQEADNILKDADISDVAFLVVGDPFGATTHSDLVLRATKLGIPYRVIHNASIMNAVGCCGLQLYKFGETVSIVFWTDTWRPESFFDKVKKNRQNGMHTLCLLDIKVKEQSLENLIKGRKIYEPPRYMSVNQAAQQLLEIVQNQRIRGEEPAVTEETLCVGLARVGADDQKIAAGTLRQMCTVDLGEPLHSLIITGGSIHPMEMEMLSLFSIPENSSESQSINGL
inactive: [1] -0.01 | [2] -0.024 | [3] -0.002 | [4] -0.049 | [5] -0.037 | [6] -0.071 | [7] 0.017 | [8] 0.046 | [9] 0.043 | [10] -0.006 | [11] 0.017 | [12] 0.092 | [13] 0.072 | [14] -0.046 | [15] 0.077 | [16] -0.011 | [17] -0.01 | [18] -0.01 | [19] -0.025 | [20] 0.076

DNAJC19 (UniProt Q96DA6)
UniProt Q96DA6, sequence (Q96DA6 whole entry, looked up): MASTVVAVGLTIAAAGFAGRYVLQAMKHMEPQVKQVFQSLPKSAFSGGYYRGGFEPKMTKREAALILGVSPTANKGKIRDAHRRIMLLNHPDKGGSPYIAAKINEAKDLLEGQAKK
active: [6] -0.205
inactive: [1] 0.096 | [2] -0.155 | [3] 0.016 | [4] -0.004 | [5] -0.022 | [7] 0.006 | [8] 0.045 | [9] -0.012 | [10] 0.025 | [11] 0.008 | [12] -0.073 | [13] 0.055 | [14] -0.089 | [15] 0.004 | [16] 0.011 | [17] 0.007 | [18] -0.017 | [19] -0.011 | [20] -0.069

DDB1 (UniProt Q16531)
UniProt Q16531, sequence (Q16531 whole entry, looked up): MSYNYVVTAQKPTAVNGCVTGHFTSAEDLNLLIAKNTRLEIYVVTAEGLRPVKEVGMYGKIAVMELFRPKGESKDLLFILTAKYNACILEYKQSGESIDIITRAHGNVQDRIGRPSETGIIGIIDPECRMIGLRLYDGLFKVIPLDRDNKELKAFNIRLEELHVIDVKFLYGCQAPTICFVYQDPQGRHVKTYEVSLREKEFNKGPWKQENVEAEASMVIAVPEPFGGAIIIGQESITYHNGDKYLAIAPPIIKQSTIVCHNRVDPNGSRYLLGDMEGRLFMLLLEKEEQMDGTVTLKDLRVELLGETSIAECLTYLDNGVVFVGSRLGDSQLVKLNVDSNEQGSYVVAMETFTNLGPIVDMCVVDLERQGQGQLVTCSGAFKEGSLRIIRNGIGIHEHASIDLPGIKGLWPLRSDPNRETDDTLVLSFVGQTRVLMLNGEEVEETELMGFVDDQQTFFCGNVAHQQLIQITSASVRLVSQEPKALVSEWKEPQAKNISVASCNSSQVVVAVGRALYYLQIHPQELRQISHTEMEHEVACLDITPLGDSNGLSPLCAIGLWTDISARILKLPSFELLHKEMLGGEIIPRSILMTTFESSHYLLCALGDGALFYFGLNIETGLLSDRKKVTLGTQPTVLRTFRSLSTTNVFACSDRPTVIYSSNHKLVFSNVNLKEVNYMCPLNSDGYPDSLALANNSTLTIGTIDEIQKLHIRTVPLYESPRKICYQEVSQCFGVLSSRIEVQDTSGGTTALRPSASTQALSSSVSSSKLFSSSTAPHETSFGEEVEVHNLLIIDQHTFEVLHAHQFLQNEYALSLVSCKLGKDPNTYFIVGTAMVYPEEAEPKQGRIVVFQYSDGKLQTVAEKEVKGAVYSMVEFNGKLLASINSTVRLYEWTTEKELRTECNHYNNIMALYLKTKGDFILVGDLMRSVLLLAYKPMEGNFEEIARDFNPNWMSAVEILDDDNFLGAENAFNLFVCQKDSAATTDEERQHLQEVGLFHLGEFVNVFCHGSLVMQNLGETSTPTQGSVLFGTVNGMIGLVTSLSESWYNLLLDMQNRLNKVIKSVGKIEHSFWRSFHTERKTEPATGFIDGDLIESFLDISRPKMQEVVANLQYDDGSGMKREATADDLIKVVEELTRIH
inactive: [1] -0.024 | [2] -0.015 | [3] -0.017 | [4] -0.029 | [5] -0.06 | [6] 0.006 | [7] -0.012 | [8] 0.061 | [9] -0.022 | [10] 0.025 | [11] 0.005 | [12] 0.033 | [13] 0.026 | [14] -0.039 | [15] 0.02 | [16] -0.028 | [17] -0.013 | [18] -0.037 | [19] -0.033 | [20] 0.009

DHRS7B (UniProt Q6IAN0)
UniProt Q6IAN0, sequence (Q6IAN0 whole entry, looked up): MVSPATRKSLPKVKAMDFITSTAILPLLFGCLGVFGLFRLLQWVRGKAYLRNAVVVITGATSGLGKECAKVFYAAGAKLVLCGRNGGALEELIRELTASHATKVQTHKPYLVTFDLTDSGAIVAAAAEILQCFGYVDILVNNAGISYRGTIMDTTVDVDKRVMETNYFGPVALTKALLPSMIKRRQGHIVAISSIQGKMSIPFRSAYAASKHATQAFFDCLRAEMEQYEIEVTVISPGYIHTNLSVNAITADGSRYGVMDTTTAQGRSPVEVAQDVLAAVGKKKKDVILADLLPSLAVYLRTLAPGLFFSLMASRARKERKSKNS
inactive: [1] 0.012 | [2] 0.03 | [3] -0.058 | [4] -0.03 | [5] 0.012 | [7] 0.056 | [8] -0.025 | [9] 0.109 | [10] -0.143 | [11] 0.066 | [12] 0.194 | [13] 0.003 | [14] -0.08 | [15] 0.097 | [16] -0.232 | [17] 0.033 | [18] 0.105 | [19] -0.006
active: [6] 0.335 | [20] 0.367

CUX1 isoform 2 (UniProt Q13948)
inactive: [1] -0.095 | [2] 0.077 | [3] -0.007 | [4] -0.043 | [5] 0.012 | [6] -0.062 | [7] -0.029 | [8] 0.074 | [9] 0.009 | [10] 0.018 | [11] -0.217 | [12] -0.063 | [13] 0.029 | [14] -0.063 | [15] 0.029 | [16] -0.046 | [17] -0.029 | [18] 0.002 | [19] -0.015 | [20] -0.008

FAM122A (UniProt Q96E09)
UniProt Q96E09, sequence (Q96E09 whole entry, looked up): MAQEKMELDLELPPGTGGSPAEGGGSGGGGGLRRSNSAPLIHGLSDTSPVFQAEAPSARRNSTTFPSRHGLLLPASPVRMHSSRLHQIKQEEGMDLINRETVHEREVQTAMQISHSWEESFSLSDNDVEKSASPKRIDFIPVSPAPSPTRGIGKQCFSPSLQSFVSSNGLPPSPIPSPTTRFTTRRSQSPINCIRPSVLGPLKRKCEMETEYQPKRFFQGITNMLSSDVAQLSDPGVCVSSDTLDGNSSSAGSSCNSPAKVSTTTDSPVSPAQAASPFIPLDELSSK
inactive: [1] -0.05 | [2] -0.004 | [3] -0.038 | [4] 0.017 | [5] -0.068 | [6] -0.053 | [7] 0.019 | [8] 0.005 | [9] 0.018 | [10] 0.092 | [11] 0.077 | [12] -0.032 | [13] -0.267 | [14] -0.042 | [15] 0.059 | [16] -0.015 | [17] 0.038 | [18] -0.015 | [19] 0.014 | [20] 0

EIF2S3 (UniProt P41091)
UniProt P41091, sequence (P41091 whole entry, looked up): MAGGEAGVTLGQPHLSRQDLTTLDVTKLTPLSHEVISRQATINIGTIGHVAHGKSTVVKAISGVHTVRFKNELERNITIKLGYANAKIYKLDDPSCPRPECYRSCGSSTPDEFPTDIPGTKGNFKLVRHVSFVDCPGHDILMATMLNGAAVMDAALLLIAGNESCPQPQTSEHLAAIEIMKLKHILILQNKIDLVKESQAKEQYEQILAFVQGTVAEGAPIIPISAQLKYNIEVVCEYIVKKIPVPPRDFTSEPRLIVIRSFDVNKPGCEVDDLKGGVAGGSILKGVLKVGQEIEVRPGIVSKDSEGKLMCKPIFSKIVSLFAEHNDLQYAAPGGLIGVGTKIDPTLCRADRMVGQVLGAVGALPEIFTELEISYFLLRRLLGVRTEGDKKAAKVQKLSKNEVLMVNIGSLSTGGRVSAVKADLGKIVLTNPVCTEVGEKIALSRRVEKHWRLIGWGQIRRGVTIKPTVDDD
active: [13] -0.219
inactive: [1] -0.028 | [2] 0.119 | [3] 0 | [4] 0.07 | [5] -0.068 | [6] 0.002 | [7] -0.033 | [8] -0.07 | [9] 0.004 | [10] -0.027 | [11] -0.071 | [12] -0.014 | [14] 0.053 | [15] -0.037 | [16] 0.077 | [17] -0.031 | [18] 0.014 | [19] 0.038 | [20] -0.088

DCAF13 (UniProt Q9NV06)
inactive: [1] -0.083 | [2] 0.333 | [3] -0.01 | [4] 0.17 | [5] -0.067 | [6] -0.047 | [7] -0.063 | [8] -0.112 | [9] 0.083 | [10] -0.103 | [11] -0.086 | [12] 0.067 | [14] 0.273 | [15] -0.105 | [16] 0.221 | [17] 0.007 | [18] -0.033 | [19] 0.173 | [20] -0.1
active: [13] -0.538
